Consider six compounds from PubChem BioAssay (Tox21).

A short description of test [1]: qHTS assay to identify small molecule antagonists of the estrogen related receptor (ERR) signaling pathway from Tox21 library - cell viability counter screen (AID 1224834). Also: nearly all actives have a fitted effect of over 30% in size. Also: potency is read from the fitted curve at half-maximal effect. In outline: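 ERR reporter cells were plated 6 h before compound addition, then exposed to test compounds in DMSO for 17.5 h at 37 C. Viability was read as CellTiter-Fluor fluorescence after a 30-minute incubation at 37 C.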

Test [2] concerns the target Luciferin 4-monooxygenase (Photinus pyralis) (UniProt P08659). In words: qHTS assay to identify small molecule inhibitors of firefly luciferase (AID 1224835). Also: nearly all actives have a fitted effect of over 25% in size. In outline:
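Biochemical qHTS: compounds run as interplate titrations against purified firefly enzyme, with D-luciferin and ATP each at its KM concentration. Light output recorded by CCD imaging.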

A short description of test [3]: qHTS assay to identify small molecule agonists of the constitutive androstane receptor (CAR) signaling pathway - cell viability counter screen (AID 1224836). Also: nearly all actives have a fitted effect of over 45% in size. In outline:
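Using CellTiter-Fluor, viability of HepG2 cells harbouring hCAR and CYP2B6-2.2kb was measured following 23 h incubation with a 15-concentration compound series plus PK11195 (0.75 uM final).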

Test [4] is described as follows: qHTS assay to identify small molecule antagonists of the constitutive androstane receptor (CAR) signaling pathway - cell viability counter screen (AID 1224837). Also: nearly all actives have a fitted effect of over 45% in size. In outline:
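HepG2 cells stably expressing hCAR and a CYP2B6-2.2kb reporter were plated and pre-incubated 4 hr at 37 C/5% CO2, then given compounds at 15 concentrations plus 50 nM CITCO (final). After 23 hr, viability was read by CellTiter-Fluor fluorescence.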

Test [5] has as its target Nuclear receptor subfamily 1 group I member 3 (Homo sapiens) (UniProt Q14994). In words: qHTS assay to identify small molecule antagonists of the constitutive androstane receptor (CAR) signaling pathway (AID 1224838). Also: nearly all actives have a fitted effect of over 40% in size. A digest of the protocol:
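HepG2 cells stably co-transfected with hCAR and a CYP2B6-2.2kb luciferase reporter were seeded 4 h before compound addition at 15 concentrations. Cells were stimulated with 50 nM CITCO (final) for 24 h at 37 C; luciferase luminescence was then read.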

Test [6] shares this target. Nature of the test: qHTS assay to identify small molecule agonists of the constitutive androstane receptor (CAR) signaling pathway (AID 1224839). Also: nearly all actives have a fitted effect of over 15% in size. Also: potency is read from the fitted curve at half-maximal effect.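 As to activation: HepG2 cells stably carrying human CAR and a CYP2B6 luciferase reporter.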 In outline: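 Double-stable HepG2 cells (hCAR, CYP2B6-2.2kb) seeded 4 h before compound addition. Exposure 24 h with 0.75 uM PK11195 final. Luciferase detected by ONE-Glo.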
A short description of test [7]: qHTS assay to identify small molecule antagonists of the estrogen related receptor signaling pathway with the pleiotropic PPARgamma coactivator (PGC) from Tox21 10K library - cell viability counter screen (AID 1224840; active = well fitted cell-killing curve with a large enough effect in the repeat runs, not every such curve was filed as active; also: nearly all actives have a fitted effect of over 40% in size). In outline:
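PGC/ERR cells were seeded at 2,000 cells/well and left 6 hours at 37 C/5% CO2 before pin-tool addition of compounds in DMSO. After 17.5 hours at 37 C, CellTiter-Fluor was added and fluorescence read 30 minutes later.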

Test [8] in a line: qHTS assay to identify small molecule antagonists of the estrogen related receptor signaling pathway with the pleiotropic PPARgamma coactivator (PGC) from Tox21 10K library (AID 1224841; call rule not given here; also: actives are mostly falling curves and most rising ones were filed inactive; nearly all actives have a fitted effect of over 50% in size; also: potency is read from the fitted curve at half-maximal effect). In outline: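 PGC/ERR reporter cells were seeded at 2,000 cells/well and held 6 hours at 37 C/5% CO2 before pin-tool addition of compounds in DMSO. After 18 hours at 37 C, One-Glo was added and luminescence read after 30 minutes at room temperature.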

Test [9] is described as follows: qHTS assay to identify small molecule agonists of the estrogen related receptor signaling pathway with the pleiotropic PPARgamma coactivator (PGC) from Tox21 10K library (AID 1224842). Also: nearly all actives have a fitted effect of over 15% in size. In outline: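 PGC/ERR reporter cell line, 2,000 cells per well, incubated 6 h at 37 C before 23 nL compound in DMSO was added. After 18 h at 37 C, One-Glo luminescence read following 30 min at room temperature.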

Test [10] deals with Thyrotropin receptor (Homo sapiens) (UniProt P16473). Nature of the test: qHTS assay to identify small molecule agonists of the thyroid stimulating hormone receptor (TSHR) signaling pathway (AID 1224843; calls by dose curve; also: nearly all actives have a fitted effect of over 45% in size). In outline: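 TSHR-HEK293 cells in agonist mode, 30 min room-temperature step, then cAMP measured by competitive HTRF (cAMP-d2 with anti-cAMP cryptate) after 1 h at room temperature. Tested at 15 concentrations in triplicate.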

Test [11] can be described thus: qHTS assay to identify small molecule agonists of the hypoxia (HIF-1) signaling pathway - cell viability counter screen (AID 1224844; calls by dose curve; also: nearly all actives have a fitted effect of over 50% in size). A digest of the protocol:
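HRE-bla ME-180 cells in medium with 0.5% dialyzed FBS were preincubated 5 hrs at 37C, exposed to compounds for 17 hrs, then viability was read as CellTiter-Glo luminescence after 30 min at room temperature, in the reporter wells.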

Test [12] can be described thus: qHTS assay to identify small molecule agonists of the hypoxia (HIF-1) signaling pathway (AID 1224846; active = well fitted activation curve with a large enough effect in the signal ratio in the repeat runs, not every such curve was filed as active; the % refers to the signal ratio). In outline:
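HRE-bla ME-180 cells (beta-lactamase reporter under hypoxia response element) were plated at 2,000 cells/well in medium with 0.5% dialyzed FBS, rested 5 hrs, then given compounds in DMSO for 17 hrs at 37C, 5% CO2. Reporter induction was read with CCF4-AM FRET substrate.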

Test [13] in a line: qHTS assay to identify small molecule agonists of H2AX - cell viability counter screen (AID 1224847; calls by dose curve; also: top concentration of the series differs between compounds; nearly all actives have a fitted effect of over 30% in size). A digest of the protocol:
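Quantitative HTS viability measurement: CHO-K1 wild-type cells in serum (10% FBS) medium, short 3 hr drug exposure at 37C with 0.76% DMSO, CellTiter-Glo luminescent detection.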

The nature of test [14]: qHTS assay to identify small molecule antagonists of the estrogen related receptor (ERR) signaling pathway from Tox21 library (AID 1224848). Also: nearly all actives have a fitted effect of over 50% in size. Also: potency is read from the fitted curve at half-maximal effect. In outline: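 ERR reporter cell line (from NTP) seeded 2,000 cells/well, rested 6 h at 37 C/5% CO2, then pin-dosed with compounds in DMSO. After 18 h at 37 C, ONE-Glo added; luminescence read after 30 min at room temperature.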
The nature of test [15]: qHTS assay to identify small molecule agonists of the estrogen related receptor (ERR) signaling pathway from Tox21 library (AID 1224849; calls by dose curve; also: nearly all actives have a fitted effect of over 15% in size). As to conditions: ERR reporter cell line, ONE-Glo luciferase, 18 h. In outline:
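ERR reporter cell line (NTP) seeded, rested 6 h at 37 C/5% CO2, then pinned with Tox21 compounds in DMSO. After 18 h at 37 C, ONE-Glo luciferase luminescence was read following 30 min at room temperature.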

The nature of test [16]: qHTS RealTime-Glo MT Cell Viability Assay in HepG2 cells - 24 hour (AID 1224867). Also: nearly all actives have a fitted effect of over 50% in size. In outline: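 Compound treatment began 5 h after plating HepG2 cells (600/well) with NanoLuc luciferase and prosubstrate. Plates stayed at 37 C for 40 h; luminescence was captured at six time points, 0 h through 40 h.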
Test [17] is described as follows: A CellTox Green Cytotoxicity Assay to monitor cytotoxicity in HEK293 cells - 0 hour (AID 1224869). Also: nearly all actives have a fitted effect of over 50% in size. In outline:
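HEK293 cells premixed with CellTox Green dye were seeded at 600 cells/well and left 5 h at 37 C/5% CO2 before pin transfer of 23 nL compound in DMSO. Fluorescence from dye bound to dead-cell DNA was read during 40 h treatment.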

Test [18] can be described thus: qHTS RealTime-Glo MT Cell Viability Assay in HEK293 cells - 32 hour (AID 1224868). Also: nearly all actives have a fitted effect of over 50% in size. Also: potency is read from the fitted curve at half-maximal effect. In outline: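 Quantitative high-throughput screen of the Tox21 10K library in HEK293: cells and RealTime-Glo reagents plated together, compound added at 5 h, luminescence monitored through 40 h at 37 C.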
Test [19] can be described thus: qHTS assay to identify small molecule agonists of H2AX (AID 1224845; active = well fitted activation curve with a large enough effect in the signal ratio in the repeat runs, not every such curve was filed as active; the % refers to the signal ratio). In outline:
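Wild-type CHO-K1 cells, plated overnight, exposed 3hr at 37C to 15 concentrations (0.76% DMSO final). Lysed, then HTRF anti-pH2AX (S139) cryptate and anti-H2AX-d2 antibodies, 24 hr room temperature; 665/620 nm emission read.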

Structures are written as SMILES. “And” between values parts separate entries of the source, which are not always exact repeats. Equal values may be shown once. Inconclusive results are not listed. Some structures have more than one record in an assay (separate samples or runs), and their calls can disagree. The source made the active and inactive calls. Unless noted, calls follow the shape of the dose curve; as a rule, active = well fitted curve in the direction sought with a large enough effect in the repeat runs; inconclusive = weak or mixed curves; inactive = no such curve, though single readings can be large; an effect the other way counts as inactive or inconclusive.
% is scaled to controls: 0 for no effect and ±100 for the full control effect.

Chain of Thyrotropin receptor (Homo sapiens) (P16473 whole entry, looked up): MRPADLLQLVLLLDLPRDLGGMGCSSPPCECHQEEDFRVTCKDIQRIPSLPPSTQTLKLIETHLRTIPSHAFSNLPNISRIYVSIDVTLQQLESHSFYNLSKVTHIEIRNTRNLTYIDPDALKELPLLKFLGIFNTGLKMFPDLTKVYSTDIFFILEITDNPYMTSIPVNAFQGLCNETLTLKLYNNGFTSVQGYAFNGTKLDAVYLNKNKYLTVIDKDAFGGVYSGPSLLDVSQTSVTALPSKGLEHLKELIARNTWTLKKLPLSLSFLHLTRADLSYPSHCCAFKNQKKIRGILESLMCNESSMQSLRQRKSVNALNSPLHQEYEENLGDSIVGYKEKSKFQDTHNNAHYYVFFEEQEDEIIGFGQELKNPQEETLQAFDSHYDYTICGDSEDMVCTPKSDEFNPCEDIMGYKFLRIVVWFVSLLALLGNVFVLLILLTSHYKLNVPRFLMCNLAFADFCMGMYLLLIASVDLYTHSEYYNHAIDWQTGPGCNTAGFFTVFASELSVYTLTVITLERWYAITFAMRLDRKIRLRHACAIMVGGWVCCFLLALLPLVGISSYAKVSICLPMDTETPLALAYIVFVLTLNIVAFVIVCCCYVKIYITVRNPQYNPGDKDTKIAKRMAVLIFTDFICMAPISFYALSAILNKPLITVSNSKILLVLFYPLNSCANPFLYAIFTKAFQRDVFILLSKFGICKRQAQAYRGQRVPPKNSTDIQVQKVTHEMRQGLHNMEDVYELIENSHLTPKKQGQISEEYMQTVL
Chain of Nuclear receptor subfamily 1 group I member 3 (Homo sapiens) (Q14994 whole entry, looked up): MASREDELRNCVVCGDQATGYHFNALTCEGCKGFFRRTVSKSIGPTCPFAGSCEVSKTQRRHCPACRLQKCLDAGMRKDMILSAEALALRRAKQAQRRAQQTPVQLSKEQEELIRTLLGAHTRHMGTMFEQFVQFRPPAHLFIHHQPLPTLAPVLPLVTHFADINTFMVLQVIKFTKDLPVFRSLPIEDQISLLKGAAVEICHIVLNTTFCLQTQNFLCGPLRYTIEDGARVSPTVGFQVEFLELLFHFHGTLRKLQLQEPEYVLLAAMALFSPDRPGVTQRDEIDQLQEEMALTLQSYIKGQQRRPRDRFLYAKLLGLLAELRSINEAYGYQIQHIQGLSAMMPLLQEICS
Chain of Luciferin 4-monooxygenase (Photinus pyralis) (P08659 whole entry, looked up): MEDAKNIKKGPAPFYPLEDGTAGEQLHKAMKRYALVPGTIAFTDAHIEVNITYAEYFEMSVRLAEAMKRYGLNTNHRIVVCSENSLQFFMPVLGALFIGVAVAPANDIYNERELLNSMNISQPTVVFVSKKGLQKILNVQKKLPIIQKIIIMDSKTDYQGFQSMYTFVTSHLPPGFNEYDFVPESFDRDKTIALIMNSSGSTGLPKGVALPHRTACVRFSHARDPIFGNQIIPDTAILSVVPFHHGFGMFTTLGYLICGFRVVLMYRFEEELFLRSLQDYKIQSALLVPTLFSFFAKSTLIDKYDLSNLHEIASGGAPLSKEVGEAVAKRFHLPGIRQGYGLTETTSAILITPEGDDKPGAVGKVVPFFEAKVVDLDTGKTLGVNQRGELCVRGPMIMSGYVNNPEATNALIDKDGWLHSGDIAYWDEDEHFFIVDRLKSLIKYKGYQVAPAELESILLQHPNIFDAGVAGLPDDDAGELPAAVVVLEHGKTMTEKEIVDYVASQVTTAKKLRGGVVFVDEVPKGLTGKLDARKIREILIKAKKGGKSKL

As for `CCC(C)(c1ccc(O)cc1)c1ccc(O)cc1`, the Potency in [1] was 68.5 µM (active); in test [6], 4.85 µM (active) and 3.06 µM (active); in test [8], 48.5 µM (active); in test [14] it was 54.5 µM (active). Moreover, the Potency entry in test [2], in [3], in [4], in test [5], in [7] and in test [9] was “inactive” throughout. Also, the Potency entry in test [10], in test [11], in [13], in test [16] and in test [17] was “inactive” each time. Also, the compound was classed as inactive in [12]. Also, in test [15] (at 92.4 µM (top of the series)), the activity change, positive = activation was -28.1% (inactive) and -37.5% (inactive).

As to `NCc1cccnc1`, the Potency result in test [1], in [2], in test [3], in test [4], in [5] and in test [6] was “inactive” each time. Besides, the Potency result in [7], in [8], in test [9], in test [10], in test [11] and in [13] was “inactive” each time. Further, the Potency entry in test [14], in [16], in test [18] and in [17] was “inactive” in each case. The call in test [12] was inactive. The activity change, positive = activation was 0.61% (inactive) in [15] (at 42.5 µM (top of the series)) and 4.26% (inactive) in test [15] (at 92.4 µM (top of the series)).

Turning to `CCOC(=O)C(C)OC(=O)c1cc(Oc2ccc(C(F)(F)F)cc2Cl)ccc1[N+](=O)[O-]` (centres undefined), the Potency result in [1], in test [2], in test [3], in test [4], in [5] and in test [7] was “inactive” throughout. Further, the Potency entry in test [9], in test [11], in test [13], in test [16] and in test [17] was “inactive” throughout. In addition, the Potency in [6] is 54.2 µM (active) and inactive; in test [8], 24.2 µM (active); in [14], 21.6 µM (active); in test [18] it was 30.7 µM (active). The compound was classed as inactive in [12]. For the same compound, the activity change, positive = activation in test [15] (at 92.4 µM (top of the series)) is -45.1% (inactive) and -19.8% (inactive).

With `c1nc[nH]n1`, the Potency entry in test [1], in [2], in [3], in test [4], in test [5] and in [6] was “inactive” each time. The Potency entry in test [7], in test [8], in test [9], in test [10], in test [11] and in test [13] was “inactive” throughout. The Potency entry in test [14], in test [16], in test [18] and in test [17] was “inactive” each time. In addition, the outcome in test [12] was inactive. Besides, in [15] (at 92.4 µM (top of the series)), the activity change, positive = activation was 1.27% (inactive) and 6.15% (inactive).

Regarding `CCOc1cc(C=O)ccc1O`, the Potency entry in [1], in test [2], in [3], in test [4], in test [5] and in test [6] was “inactive” in each case. Further, the Potency result in test [7], in [10], in test [11], in test [19], in [13] and in test [16] was “inactive” throughout. For the same compound, the Potency entry in [18] and in test [17] was “inactive” each time. Besides, the outcome in test [12] was inactive.

Regarding `O=[N+]([O-])c1cccc2ccccc12`, the Potency result in [1], in test [2], in test [3], in test [4], in [5] and in test [6] was “inactive” each time. Also, the Potency result in test [7], in test [8], in test [9], in [10], in [11] and in [13] was “inactive” throughout. Further, the Potency result in test [14], in [16], in [18] and in test [17] was “inactive” in each case. For the same compound, the call in [12] was inactive. For the same compound, the activity change, positive = activation in test [15] (at 92.4 µM (top of the series)) is -1.67% (inactive) and -0.342% (inactive).
